{
  "source": "the supplement of paper PMC11732987",
  "about": "“Enantioselective OTUD7B fragment discovery through chemoproteomics screening and high-throughput optimisation” (Communications Chemistry, 2025)",
  "data": [
    {"compound": "ClCC(=O)NC(C1CC1)C1CC1", "test": "log2 ratio of Biotin-Ahx-Ub-VS probe labelling (fragment/DMSO); higher = less target engagement (more negative = stronger competition), active = hit call of the paper (q ≤ 0.05, log2 ratio ≤ -1)", "conditions": "compound concentration: 200 uM; treatment time: 3 h", "procedure": "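Competitive ABPP in HEK293T cell lysate. Lysates were treated with each chloroacetamide fragment at 200 µM for 3 h, then with Biotin-Ahx-Ub-VS (0.5 µM, 1 h), NeutrAvidin-enriched and analysed by diaPASEF LC-MS/MS. Protein LFQ was median-normalised; average log2 ratio is fragment/DMSO from an unpaired t-test (n=3 treated, n=44 DMSO). Hits: q ≤ 0.05, log2 ratio ≤ -1, unique peptides ≥ 2.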", "values": [
      {"target": "COPS5 (UniProt Q92905)", "log2 ratio of Biotin-Ahx-Ub-VS probe labelling": "-0.232 (inactive)"},
      {"target": "USP22 (UniProt Q9UPT9)", "sequence (Q9UPT9 whole entry)": "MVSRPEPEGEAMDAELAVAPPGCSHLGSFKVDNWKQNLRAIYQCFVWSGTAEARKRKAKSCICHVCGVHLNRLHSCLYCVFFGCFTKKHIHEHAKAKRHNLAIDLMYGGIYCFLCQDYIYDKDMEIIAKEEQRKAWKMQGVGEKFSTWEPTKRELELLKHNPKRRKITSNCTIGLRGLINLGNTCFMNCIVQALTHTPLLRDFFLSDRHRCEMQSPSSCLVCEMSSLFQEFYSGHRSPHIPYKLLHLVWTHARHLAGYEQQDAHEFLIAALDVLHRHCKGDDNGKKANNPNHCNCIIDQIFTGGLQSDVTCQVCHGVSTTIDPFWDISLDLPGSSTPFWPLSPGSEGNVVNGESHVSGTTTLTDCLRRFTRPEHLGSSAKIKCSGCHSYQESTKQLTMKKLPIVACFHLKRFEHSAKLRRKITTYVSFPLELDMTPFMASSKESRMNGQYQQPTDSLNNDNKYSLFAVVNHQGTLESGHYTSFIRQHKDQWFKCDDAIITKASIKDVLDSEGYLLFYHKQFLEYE", "log2 ratio of Biotin-Ahx-Ub-VS probe labelling": "-0.16 (inactive)"},
      {"target": "USP4 (UniProt Q13107)", "log2 ratio of Biotin-Ahx-Ub-VS probe labelling": "-0.162 (inactive)"},
      {"target": "USP36 (UniProt Q9P275)", "log2 ratio of Biotin-Ahx-Ub-VS probe labelling": "-0.148 (inactive)"},
      {"target": "USP25 (UniProt Q9UHP3)", "log2 ratio of Biotin-Ahx-Ub-VS probe labelling": "-0.502 (inactive)"},
      {"target": "USP28 (UniProt Q96RU2)", "log2 ratio of Biotin-Ahx-Ub-VS probe labelling": "-0.446 (inactive)"},
      {"target": "USP24 (UniProt Q9UPU5)", "log2 ratio of Biotin-Ahx-Ub-VS probe labelling": "-0.346 (inactive)"},
      {"target": "USP9X (UniProt Q93008)", "log2 ratio of Biotin-Ahx-Ub-VS probe labelling": "-0.125 (inactive)"},
      {"target": "UniProt Q9P2H5", "log2 ratio of Biotin-Ahx-Ub-VS probe labelling": "-0.0753 (inactive)"},
      {"target": "OTUD4 (UniProt Q01804)", "log2 ratio of Biotin-Ahx-Ub-VS probe labelling": "-0.457 (inactive)"},
      {"target": "USP15 (UniProt Q9Y4E8)", "log2 ratio of Biotin-Ahx-Ub-VS probe labelling": "-0.268 (inactive)"},
      {"target": "UniProt Q9UGI0", "log2 ratio of Biotin-Ahx-Ub-VS probe labelling": "-0.0131 (inactive)"},
      {"target": "USP48 (UniProt Q86UV5)", "log2 ratio of Biotin-Ahx-Ub-VS probe labelling": "0.01 (inactive)"},
      {"target": "USP34 (UniProt Q70CQ2)", "log2 ratio of Biotin-Ahx-Ub-VS probe labelling": "-0.194 (inactive)"},
      {"target": "UniProt Q8TE49", "log2 ratio of Biotin-Ahx-Ub-VS probe labelling": "-0.531 (inactive)"},
      {"target": "OTUD7B (UniProt Q6GQQ9)", "log2 ratio of Biotin-Ahx-Ub-VS probe labelling": "-1.44 (active)"},
      {"target": "USP46 (UniProt P62068)", "log2 ratio of Biotin-Ahx-Ub-VS probe labelling": "0.045 (inactive)"},
      {"target": "USP19 (UniProt O94966)", "log2 ratio of Biotin-Ahx-Ub-VS probe labelling": "-0.198 (inactive)"},
      {"target": "FAM105A (UniProt Q9NUU6)", "log2 ratio of Biotin-Ahx-Ub-VS probe labelling": "-0.0106 (inactive)"},
      {"target": "USP39 (UniProt Q53GS9)", "log2 ratio of Biotin-Ahx-Ub-VS probe labelling": "-0.194 (inactive)"},
      {"target": "USP54 (UniProt Q70EL1)", "log2 ratio of Biotin-Ahx-Ub-VS probe labelling": "-0.749 (inactive)"},
      {"target": "EIF3H (UniProt O15372)", "log2 ratio of Biotin-Ahx-Ub-VS probe labelling": "-0.0951 (inactive)"},
      {"target": "USP42 (UniProt Q9H9J4)", "sequence (Q9H9J4 whole entry)": "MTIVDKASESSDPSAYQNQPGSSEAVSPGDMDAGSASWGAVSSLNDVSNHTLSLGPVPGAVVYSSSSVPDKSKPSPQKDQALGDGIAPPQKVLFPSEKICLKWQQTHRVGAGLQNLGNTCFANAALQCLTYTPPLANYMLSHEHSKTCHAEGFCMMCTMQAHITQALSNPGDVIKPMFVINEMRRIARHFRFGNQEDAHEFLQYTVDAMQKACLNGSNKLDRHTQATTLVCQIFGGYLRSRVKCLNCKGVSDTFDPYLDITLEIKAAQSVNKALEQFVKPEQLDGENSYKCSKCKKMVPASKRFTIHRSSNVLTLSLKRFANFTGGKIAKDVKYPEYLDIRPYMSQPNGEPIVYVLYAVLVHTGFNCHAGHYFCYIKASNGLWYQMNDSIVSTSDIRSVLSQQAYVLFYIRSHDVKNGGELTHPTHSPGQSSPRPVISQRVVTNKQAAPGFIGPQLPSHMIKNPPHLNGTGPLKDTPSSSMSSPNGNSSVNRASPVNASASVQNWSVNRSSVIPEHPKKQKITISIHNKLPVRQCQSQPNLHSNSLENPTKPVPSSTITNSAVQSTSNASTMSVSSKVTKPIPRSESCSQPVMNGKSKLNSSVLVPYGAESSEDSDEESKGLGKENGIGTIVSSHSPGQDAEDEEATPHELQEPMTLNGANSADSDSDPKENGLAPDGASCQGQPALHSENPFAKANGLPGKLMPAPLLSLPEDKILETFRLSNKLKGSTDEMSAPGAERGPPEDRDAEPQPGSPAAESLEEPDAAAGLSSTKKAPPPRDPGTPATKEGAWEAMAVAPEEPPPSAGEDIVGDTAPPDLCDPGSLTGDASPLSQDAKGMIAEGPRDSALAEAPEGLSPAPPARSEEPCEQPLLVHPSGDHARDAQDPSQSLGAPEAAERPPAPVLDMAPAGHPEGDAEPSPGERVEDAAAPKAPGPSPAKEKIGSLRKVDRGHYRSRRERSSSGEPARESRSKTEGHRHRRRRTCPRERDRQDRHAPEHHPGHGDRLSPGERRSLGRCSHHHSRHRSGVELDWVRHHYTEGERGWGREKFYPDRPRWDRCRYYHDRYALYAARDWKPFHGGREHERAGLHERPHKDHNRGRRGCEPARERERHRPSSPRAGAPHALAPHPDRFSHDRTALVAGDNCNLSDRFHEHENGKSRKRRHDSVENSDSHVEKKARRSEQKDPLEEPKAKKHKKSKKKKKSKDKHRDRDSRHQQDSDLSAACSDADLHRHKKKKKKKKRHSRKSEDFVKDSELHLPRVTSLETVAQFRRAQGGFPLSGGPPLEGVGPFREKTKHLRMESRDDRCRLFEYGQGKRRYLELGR", "log2 ratio of Biotin-Ahx-Ub-VS probe labelling": "-0.0349 (inactive)"},
      {"target": "USP8 (UniProt P40818)", "log2 ratio of Biotin-Ahx-Ub-VS probe labelling": "-0.0528 (inactive)"},
      {"target": "VCPIP1 (UniProt Q96JH7)", "log2 ratio of Biotin-Ahx-Ub-VS probe labelling": "-0.276 (inactive)"},
      {"target": "USP47 (UniProt Q96K76)", "log2 ratio of Biotin-Ahx-Ub-VS probe labelling": "-0.205 (inactive)"},
      {"target": "UniProt O00507", "log2 ratio of Biotin-Ahx-Ub-VS probe labelling": "-0.0912 (inactive)"},
      {"target": "UCHL1 (UniProt P09936)", "sequence (P09936 whole entry, looked up)": "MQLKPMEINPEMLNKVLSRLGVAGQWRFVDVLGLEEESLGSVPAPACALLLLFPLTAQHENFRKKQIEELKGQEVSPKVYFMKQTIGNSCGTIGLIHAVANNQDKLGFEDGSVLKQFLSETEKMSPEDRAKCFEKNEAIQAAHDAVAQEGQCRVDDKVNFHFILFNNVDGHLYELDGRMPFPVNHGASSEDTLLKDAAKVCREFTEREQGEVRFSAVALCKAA", "log2 ratio of Biotin-Ahx-Ub-VS probe labelling": "-1.28 (active)"},
      {"target": "UCHL3 (UniProt P15374)", "log2 ratio of Biotin-Ahx-Ub-VS probe labelling": "0.117 (inactive)"},
      {"target": "USP14 (UniProt P54578)", "log2 ratio of Biotin-Ahx-Ub-VS probe labelling": "-0.411 (inactive)"},
      {"target": "EIF3F (UniProt O00303)", "sequence (O00303 whole entry)": "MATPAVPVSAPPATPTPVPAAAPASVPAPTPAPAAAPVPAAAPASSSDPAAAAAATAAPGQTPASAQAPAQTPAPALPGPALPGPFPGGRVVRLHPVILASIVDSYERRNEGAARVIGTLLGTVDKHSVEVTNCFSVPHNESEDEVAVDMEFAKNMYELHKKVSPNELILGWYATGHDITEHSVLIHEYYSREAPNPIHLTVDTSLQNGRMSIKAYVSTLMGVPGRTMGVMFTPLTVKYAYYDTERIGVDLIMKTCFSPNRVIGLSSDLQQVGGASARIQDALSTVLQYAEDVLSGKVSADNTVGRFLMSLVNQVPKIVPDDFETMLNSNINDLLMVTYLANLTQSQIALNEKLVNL", "log2 ratio of Biotin-Ahx-Ub-VS probe labelling": "-0.0875 (inactive)"},
      {"target": "ALG13 (UniProt Q9NP73)", "sequence (Q9NP73 whole entry)": "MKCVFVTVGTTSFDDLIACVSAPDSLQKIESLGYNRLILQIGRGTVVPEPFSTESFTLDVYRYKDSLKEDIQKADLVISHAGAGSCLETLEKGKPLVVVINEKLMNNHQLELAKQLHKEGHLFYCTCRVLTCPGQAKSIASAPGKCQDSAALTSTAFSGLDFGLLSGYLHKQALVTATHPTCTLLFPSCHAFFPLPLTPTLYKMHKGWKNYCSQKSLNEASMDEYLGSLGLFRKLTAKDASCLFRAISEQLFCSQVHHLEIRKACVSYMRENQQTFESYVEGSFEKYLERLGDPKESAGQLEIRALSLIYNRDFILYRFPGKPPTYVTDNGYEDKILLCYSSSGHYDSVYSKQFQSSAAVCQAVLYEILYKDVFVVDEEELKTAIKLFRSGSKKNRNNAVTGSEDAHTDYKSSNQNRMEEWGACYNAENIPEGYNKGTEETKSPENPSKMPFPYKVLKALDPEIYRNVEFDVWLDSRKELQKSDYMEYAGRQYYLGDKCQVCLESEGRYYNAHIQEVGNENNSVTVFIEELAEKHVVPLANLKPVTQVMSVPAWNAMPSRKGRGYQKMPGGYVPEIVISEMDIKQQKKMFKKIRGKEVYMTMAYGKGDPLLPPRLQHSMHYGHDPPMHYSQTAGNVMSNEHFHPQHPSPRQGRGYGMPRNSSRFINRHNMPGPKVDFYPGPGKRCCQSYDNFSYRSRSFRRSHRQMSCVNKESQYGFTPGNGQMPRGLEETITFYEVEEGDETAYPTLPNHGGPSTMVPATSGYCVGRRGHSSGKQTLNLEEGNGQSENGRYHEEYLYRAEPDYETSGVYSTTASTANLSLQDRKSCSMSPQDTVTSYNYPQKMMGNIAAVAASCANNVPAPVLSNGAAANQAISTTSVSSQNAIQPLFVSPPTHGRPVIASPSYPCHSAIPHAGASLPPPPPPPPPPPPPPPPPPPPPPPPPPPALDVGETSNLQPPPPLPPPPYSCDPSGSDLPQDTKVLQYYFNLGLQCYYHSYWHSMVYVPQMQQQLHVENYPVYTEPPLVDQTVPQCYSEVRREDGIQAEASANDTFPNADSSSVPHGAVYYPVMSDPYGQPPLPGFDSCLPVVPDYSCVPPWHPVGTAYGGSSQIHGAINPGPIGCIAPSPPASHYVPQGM", "log2 ratio of Biotin-Ahx-Ub-VS probe labelling": "0.189 (inactive)"},
      {"target": "USP16 (UniProt Q9Y5T5)", "log2 ratio of Biotin-Ahx-Ub-VS probe labelling": "-0.253 (inactive)"},
      {"target": "ATXN3 (UniProt P54252)", "log2 ratio of Biotin-Ahx-Ub-VS probe labelling": "0.0786 (inactive)"},
      {"target": "PRPF8 (UniProt Q6P2Q9)", "log2 ratio of Biotin-Ahx-Ub-VS probe labelling": "0.0738 (inactive)"},
      {"target": "USP5 (UniProt P45974)", "sequence (P45974 whole entry)": "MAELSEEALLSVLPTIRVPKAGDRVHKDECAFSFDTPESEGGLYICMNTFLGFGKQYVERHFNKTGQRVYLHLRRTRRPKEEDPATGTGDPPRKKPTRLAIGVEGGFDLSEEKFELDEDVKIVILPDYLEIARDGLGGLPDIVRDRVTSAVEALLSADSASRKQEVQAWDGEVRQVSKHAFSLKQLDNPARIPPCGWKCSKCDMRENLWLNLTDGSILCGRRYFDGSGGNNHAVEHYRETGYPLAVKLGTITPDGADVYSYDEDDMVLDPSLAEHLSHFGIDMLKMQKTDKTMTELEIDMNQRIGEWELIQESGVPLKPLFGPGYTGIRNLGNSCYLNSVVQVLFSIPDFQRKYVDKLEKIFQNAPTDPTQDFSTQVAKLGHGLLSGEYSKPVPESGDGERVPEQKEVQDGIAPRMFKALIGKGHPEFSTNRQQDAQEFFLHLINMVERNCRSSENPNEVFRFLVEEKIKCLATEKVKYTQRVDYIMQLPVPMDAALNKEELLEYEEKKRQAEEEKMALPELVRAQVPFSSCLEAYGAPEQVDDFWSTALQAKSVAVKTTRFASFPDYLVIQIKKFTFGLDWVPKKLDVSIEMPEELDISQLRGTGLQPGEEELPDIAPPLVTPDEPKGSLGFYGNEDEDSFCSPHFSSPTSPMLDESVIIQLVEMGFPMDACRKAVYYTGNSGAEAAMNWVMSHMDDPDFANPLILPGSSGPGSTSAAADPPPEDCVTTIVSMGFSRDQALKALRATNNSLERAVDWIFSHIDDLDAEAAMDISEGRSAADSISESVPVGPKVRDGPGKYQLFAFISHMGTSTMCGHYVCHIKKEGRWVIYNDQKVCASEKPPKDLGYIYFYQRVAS", "log2 ratio of Biotin-Ahx-Ub-VS probe labelling": "-0.319 (inactive)"},
      {"target": "UniProt O00487", "log2 ratio of Biotin-Ahx-Ub-VS probe labelling": "-0.179 (inactive)"},
      {"target": "UniProt Q5T2D3", "log2 ratio of Biotin-Ahx-Ub-VS probe labelling": "-0.0205 (inactive)"},
      {"target": "OTUD5 (UniProt Q96G74)", "sequence (Q96G74 whole entry)": "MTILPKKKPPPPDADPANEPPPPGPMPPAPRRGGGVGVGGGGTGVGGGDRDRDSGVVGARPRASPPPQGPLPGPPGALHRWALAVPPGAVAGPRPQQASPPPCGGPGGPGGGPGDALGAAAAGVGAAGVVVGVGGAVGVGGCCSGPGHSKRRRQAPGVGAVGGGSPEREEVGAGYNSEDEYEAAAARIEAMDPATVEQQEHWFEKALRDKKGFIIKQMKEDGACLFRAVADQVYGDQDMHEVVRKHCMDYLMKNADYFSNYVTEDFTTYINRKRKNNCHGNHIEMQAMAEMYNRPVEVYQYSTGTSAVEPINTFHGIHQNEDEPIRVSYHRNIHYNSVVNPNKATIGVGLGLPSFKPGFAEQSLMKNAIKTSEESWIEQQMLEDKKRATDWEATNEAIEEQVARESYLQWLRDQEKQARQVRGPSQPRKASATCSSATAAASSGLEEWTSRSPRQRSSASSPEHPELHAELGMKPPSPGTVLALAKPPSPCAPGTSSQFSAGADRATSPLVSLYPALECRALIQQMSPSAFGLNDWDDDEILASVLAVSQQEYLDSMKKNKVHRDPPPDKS", "log2 ratio of Biotin-Ahx-Ub-VS probe labelling": "-0.0756 (inactive)"},
      {"target": "BAP1 (UniProt Q92560)", "log2 ratio of Biotin-Ahx-Ub-VS probe labelling": "-0.654 (inactive)"}
    ]}
  ]
}
